From PubChem BioAssay (Tox21)
Results filed as inconclusive are left out. The source made the active and inactive calls. The call rests on the fitted dose curve; in most records, active means well fitted activation curve with a large enough effect in the repeat runs; inconclusive means weak or mixed curves; inactive means flat fitted curve, though single readings scatter.

Test: Caspase-3/7 induction in HepG2 cells by small molecules, qHTS assay (AID 1346978); further: nearly all actives have a fitted effect of over 15% in size
Conditions: HepG2 caspase-3/7 activation, Caspase-Glo luminescence, 17 h; series mostly up to 92.4 µM; caspase activation: at the top concentration
Description: National Center for Advancing Translational Sciences [NCATS] NIH Chemical Genomics Center [NCGC] U.S. Environmental Protection Agency [EPA] National Institutes of Environmental Health Sciences [NIEHS] National Toxicology Program [NTP] Assay overview: Apoptosis is a process of programmed cell death and plays a central role in the development of multicellular organisms. It is a highly regulated process and induces cell death by activating caspases, which are the members of cysteine aspartic acid-specific protease (caspase) family. Caspases involved in apoptosis are classified by their mechanism of action as initiator caspases (caspase-2, -8, -9 and -10) and executioner caspases (caspase-3, -6, and -7). Inhibition of apoptosis results in number of cancers, autoimmune diseases, inflammatory diseases and viral infection. To identify small molecule compounds that induce apoptosis, a homogeneous, luminescent Caspase-Glo 3/7 assay was used. Wild type HepG2 cells were used to screen Tox21 libraries for identifying caspase-3/7 activity inducers.
Assay Protocol Summary: HepG2 cells were dispensed at 2,000 per well in 5uL of culture medium into white solid bottom 1536-well plates (Corning Life Sciences, Corning, NY) using a Multidrop Combi (Thermo Scientific, Waltham, MA) dispenser. The assay plates were incubated at 37 C and 5% CO2 for 5hr, and then 23nL of compounds dissolved in DMSO and positive control were transferred using a Pintool station (Wako, San Diego, CA). The assay plates were incubated at 37C and 5% CO2 for 17hr. For caspase-3/7 activity read, 4uL of Caspase-Glo 3/7 reagent (Promega Corporation, Madison, WI) was added to each well of the assay plates using Flying Reagent Dispenser (FRD, Aurora Discovery, San Diego, CA) and incubated the assay plates at room temperature for 30min. The luminescence signal was quantified using a ViewLux plate reader (Perkin Elmer, Shelton, CT).
On the % scale 0 is the no-effect control and ±100 the full control effect.

**Q.** With `C=CCSCC1Nc2cc(Cl)c(S(N)(=O)=O)cc2S(=O)(=O)N1` (stereo not given) as the compound, how does the “caspase activation” value read?
**A.** 0.117% [at 42.5 µM] (inactive)

**Q.** With `NC(=O)c1ncn([C@@H]2O[C@H](CO)[C@@H](O)[C@H]2O)c1N` as the compound, how does the “caspase activation” value read?
**A.** -0.491% [at 42.5 µM] (inactive)

**Q.** For `OCCN1C[C@H](O)[C@@H](O)[C@H](O)[C@H]1CO`, which “caspase activation” value is on record?
**A.** 0.247% [at 42.5 µM] (inactive)

**Q.** For `CC12CCC(CC1=O)C2(C)C` (stereo not given), which “caspase activation” value is on record?
**A.** 0.758% (inactive)

**Q.** For `Cc1cc(C)cc(OCC2CNC(=O)O2)c1` (stereo not given), which “caspase activation” value is on record?
**A.** 1.45% [at 42.5 µM] (inactive)

**Q.** For `CC1=CC(=O)CCC1`, which “caspase activation” value is on record?
**A.** 0.566% (inactive)

**Q.** For `CCCCC=O`, which “caspase activation” value is on record?
**A.** 0.0572% (inactive)

**Q.** Which “caspase activation” value does the source give for `COc1nc(C)nc(N)n1` here?
**A.** 0.138% (inactive)

**Q.** For `NS(=O)(=O)c1cc2c(cc1C(F)(F)F)NC(Cc1ccccc1)NS2(=O)=O` (stereo not given), which “caspase activation” value is on record?
**A.** 0.212% [at 42.5 µM] (inactive)

**Q.** For `NC(=O)c1ncn([C@@H]2O[C@H](CO)[C@@H](O)[C@H]2O)c1O`, which “caspase activation” value is on record?
**A.** -0.271% [at 42.5 µM] (inactive)

**Q.** For `COCCOC(=O)CC#N`, which “caspase activation” value is on record?
**A.** 0.155% (inactive)

**Q.** Which “caspase activation” value does the source give for `CC(C)(O)Cc1ccccc1` here?
**A.** 1.41% (inactive)

**Q.** Which “caspase activation” value does the source give for `O=c1[nH]c2ccccc2c(=O)n1CCCl` here?
**A.** -1.49% [at 42.5 µM] (inactive)

**Q.** Which “caspase activation” value does the source give for `c1ccc2cnncc2c1` here?
**A.** -0.0023% (inactive)

**Q.** With `C=C(C)C(=O)OCCCCCCCCCCCCCCCCCC` as the compound, how does the caspase activation read?
**A.** -1.69% [at 19 µM] (inactive)

**Q.** With `C=C(C)C(=O)NCCCN(C)C` as the compound, how does the “caspase activation” value read?
**A.** -1.72% (inactive)

**Q.** Which “caspase activation” value does the source give for `CCOC(=O)Nc1ccc2c(c1)N(C(=O)CCN1CCOCC1)c1ccccc1S2` here?
**A.** -0.273% [at 42.5 µM] (inactive)

**Q.** Which “caspase activation” value does the source give for `Cc1ncc(CSSCc2cnc(C)c(O)c2CO)c(CO)c1O` here?
**A.** 4.52% [at 42.5 µM] (inactive)

**Q.** With `CN(C)CCn1nnnc1SCC1=C(C(=O)O)N2C(=O)[C@@H](NC(=O)Cc3csc(N)n3)[C@H]2SC1` as the compound, how does the “caspase activation” value read?
**A.** 0.0094% [at 42.5 µM] (inactive)

**Q.** Which “caspase activation” value does the source give for `OCC(O)[C@@H](O)[C@H](O)[C@H](O)CO[C@H]1O[C@H](CO)[C@@H](O)[C@H](O)[C@H]1O` (stereo not given in full) here?
**A.** 0.283% (inactive)

**Q.** With `CC(C)(C)N(CCO)CCO` as the compound, how does the “caspase activation” value read?
**A.** 1.67% (inactive)

**Q.** Which “caspase activation” value does the source give for `c1cc(CN2CCCCC2)cc(OCCCNc2nc3ccccc3s2)c1` here?
**A.** 6.42% [at 42.5 µM] (inactive)

**Q.** With `CCCCCOC(=O)Nc1nc(=O)n([C@@H]2O[C@H](C)[C@@H](O)[C@H]2O)cc1F` as the compound, how does the “caspase activation” value read?
**A.** -2.37% [at 42.5 µM] (inactive)

**Q.** Which caspase activation does the source give for `C1CCCCCCCCCCC1` here?
**A.** 0.953% [at 19 µM] (inactive)

**Q.** Which “caspase activation” value does the source give for `CC(C)(C)CC(C)(C)N` here?
**A.** 1.86% (inactive)

**Q.** For `COC[C@H](c1ccc(C(F)(F)F)cc1)N1CCN(C2(C)CCN(C(=O)c3c(C)ncnc3C)CC2)C[C@H]1C`, which “caspase activation” value is on record?
**A.** 1.77% [at 42.5 µM] (inactive)

**Q.** Which “caspase activation” value does the source give for `NS(=O)(=O)c1cc(C2(O)NC(=O)c3ccccc32)ccc1Cl` (stereo not given) here?
**A.** 0.0744% [at 42.5 µM] (inactive)

**Q.** For `CCCCCCCCC=O`, which “caspase activation” value is on record?
**A.** -1.43% (inactive)

**Q.** For `CCc1cc(S(=O)(=O)O)c2cc(C(C)C)cccc1-2`, which “caspase activation” value is on record?
**A.** 0.731% [at 42.5 µM] (inactive)

**Q.** With `O=C1C(CCS(=O)c2ccccc2)C(=O)N(c2ccccc2)N1c1ccccc1` (stereo not given) as the compound, how does the “caspase activation” value read?
**A.** 0.128% [at 42.5 µM] (inactive)

**Q.** For `CCCC=O`, which “caspase activation” value is on record?
**A.** -0.0334% (inactive)

**Q.** Which “caspase activation” value does the source give for `C=C(C)[C@@H]1CCC2=CC(=O)C[C@@H](C)[C@]2(C)C1` here?
**A.** 2.7% (inactive)

**Q.** Which “caspase activation” value does the source give for `C1=C\CC/C=C\CC/C=C\CC/1` here?
**A.** -0.364% (inactive)

**Q.** For `CCCCCCOC(=O)CC(CC(=O)OCCCCCC)(OC(=O)CCC)C(=O)OCCCCCC`, which “caspase activation” value is on record?
**A.** 0.542% (inactive)

**Q.** Which “caspase activation” value does the source give for `CCCCCCCCCCCCCCC` here?
**A.** 1% (inactive)

**Q.** For `Cc1ccc(N)cc1[N+](=O)[O-]`, which “caspase activation” value is on record?
**A.** -0.727% (inactive)

**Q.** Which “caspase activation” value does the source give for `CC(C=O)Cc1ccc(C(C)C)cc1` (stereo not given) here?
**A.** -2.04% (inactive)

**Q.** With `Cc1c(C)n(CCN(C)C)c2ccc(C(=O)OCCN(C)C)cc12` as the compound, how does the “caspase activation” value read?
**A.** -1.19% [at 42.5 µM] (inactive)

**Q.** For `NS(=O)(=O)c1cc2c(cc1Cl)NC(CSCc1ccccc1)=NS2(=O)=O`, which “caspase activation” value is on record?
**A.** 0.0684% [at 42.5 µM] (inactive)

**Q.** With `CC(=O)c1ccc(C)cc1` as the compound, how does the “caspase activation” value read?
**A.** -0.0687% (inactive)
